# Assay results from PubChem BioAssay (NCATS).
# Where “and” joins values, the source holds several entries; their conditions need not be identical. Equal values may be shown once. Inconclusive results are not listed. Calls of active or inactive are those of the source. Unless noted, the call rests on the fitted dose curve.
# Legend:
# [1] = qHTS Assay for Lipid Storage Modulators (AID 1519); conditions: Drosophila S3 cells, BODIPY lipid droplet/cell ratio, laser cytometry, cells loaded with oleic acid; on activity change, negative = inhibition: on the % scale 0 is the no-effect control and ±100 the full control effect
# How it was run: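 Cells seeded at 5,000 per well were treated with compounds over a concentration series and loaded with oleic acid (400 uM, as added). Lipid droplet fluorescence (488 nm excitation, 500-530 nm channel) was read by laser-scanning cytometry and normalized to 20 uM Triacsin C.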
# [2] = Cell Viability - LYMP2-020 (AID 986; active means well fitted curve in the direction sought with a large enough effect; an effect the other way counts as inactive or inconclusive;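 further: plate controls were DMSO only for no effect and tetraoctylammonium bromide at 92 µM for full effect; nearly all actives have a fitted effect of over 55% in size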); conditions: series mostly up to 92.2 µM
# How it was run: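 qHTS, 2500 cells/well; 5 hr then 24 hr compound exposure, 37 C; CellTiter-Glo luminescence after 30 min RT; ATP decrease taken as cytotoxicity; AC50 via Hill equation; tetraoctylammonium bromide positive control.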
# [3] = Cell Viability - LYMP2-022 (AID 987; active means well fitted curve in the direction sought with a large enough effect; an effect the other way counts as inactive or inconclusive;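 further: 0% = DMSO alone and full effect = tetraoctylammonium bromide at 92 µM; nearly all actives have a fitted effect of over 55% in size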); conditions: LYMP2-022 lymphoblastoid cell viability; series mostly up to 92.2 µM
# How it was run: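 Luminescent ATP read-out (CellTiter-Glo, 30 min, RT) after 24 hr, 37 C compound exposure of 2500 human lymphoblastoid cells/well in complete medium. Cytotoxicity taken as concentration-dependent ATP loss; AC50 from standard Hill equation.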
# [4] = Cell Viability - LYMP2-024 (AID 988; active means well fitted curve in the direction sought with a large enough effect; an effect the other way counts as inactive or inconclusive;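 further: plate controls were DMSO only for no effect and 92 µM tetraoctylammonium bromide for full effect; nearly all actives have a fitted effect of over 60% in size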); conditions: LYMP2-024 lymphoblastoid cell viability; series mostly up to 92.2 µM
# How it was run: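 ATP-based luminescence (CellTiter-Glo, 30 min RT) after 24 h compound exposure at 37 C of 2500 lymphoblastoid cells/well; decrease in ATP taken as cytotoxicity. qHTS concentration-response fitted to standard Hill equation for AC50.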
# [5] = Cell Viability - LYMP2-026 (AID 989; active means well fitted curve in the direction sought with a large enough effect; an effect the other way counts as inactive or inconclusive; further: on the % scale 0 is the no-effect control and ±100 the full control effect; nearly all actives have a fitted effect of over 50% in size); conditions: LYMP2-026 lymphoblastoid cell viability, qHTS; series mostly up to 92.2 µM
# How it was run: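 qHTS cytotoxicity: 2500 cells/well, 5 hr 37 C, compound 24 hr 37 C, CellTiter-Glo 30 min RT, luminescence. Tetraoctylammonium bromide positive control. AC50 via standard Hill fit.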
# [6] = Cell Viability - LYMP1-002 - Assay at 24 hr (AID 993; active means well fitted curve in the direction sought with a large enough effect; an effect the other way counts as inactive or inconclusive; further: on the % scale 0 is the no-effect control and ±100 the full control effect); conditions: LYMP1-002 lymphoblastoid cells viability; series mostly up to 92.2 µM
# How it was run: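 CellTiter-Glo luminescence (intracellular ATP) after 24 h compound exposure, 37 C, in LYMP1-002 human lymphoblastoid cells; decreased ATP taken as cytotoxicity. AC50 from standard Hill fit of concentration-response curves.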
# [7] = Cell Viability - LYMP1-002 - Assay at 40 hr (AID 994; active means well fitted curve in the direction sought with a large enough effect; an effect the other way counts as inactive or inconclusive;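 further: 0% = DMSO only and full inhibition = 92 µM tetraoctylammonium bromide; nearly all actives have a fitted effect of over 60% in size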); conditions: LYMP1-002 lymphoblastoid cell viability; series mostly up to 92.2 µM
# How it was run: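 qHTS cytotoxicity; 2500 cells/well, 5 hr 37 C settle, compound 40 hr 37 C. CellTiter-Glo, 30 min RT, luminescence (ATP). Concentration-response, Hill fit → AC50. Pos. ctrl tetraoctylammonium bromide.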
# [8] = molecular target: Alpha-galactosidase A (Homo sapiens) (UniProt P06280); test: Counterscreen for Glucocerebrosidase Inhibitors: qHTS Assay for Human alpha-Galactosidase at pH 4.5 (AID 992; active means well fitted curve in the direction sought with a large enough effect; an effect the other way counts as inactive or inconclusive; further: 0% is about no effect); conditions: purified enzyme, fluorogenic substrate; series mostly up to 76.9 µM
# Chain of Alpha-galactosidase A (Homo sapiens) (P06280 whole entry, looked up): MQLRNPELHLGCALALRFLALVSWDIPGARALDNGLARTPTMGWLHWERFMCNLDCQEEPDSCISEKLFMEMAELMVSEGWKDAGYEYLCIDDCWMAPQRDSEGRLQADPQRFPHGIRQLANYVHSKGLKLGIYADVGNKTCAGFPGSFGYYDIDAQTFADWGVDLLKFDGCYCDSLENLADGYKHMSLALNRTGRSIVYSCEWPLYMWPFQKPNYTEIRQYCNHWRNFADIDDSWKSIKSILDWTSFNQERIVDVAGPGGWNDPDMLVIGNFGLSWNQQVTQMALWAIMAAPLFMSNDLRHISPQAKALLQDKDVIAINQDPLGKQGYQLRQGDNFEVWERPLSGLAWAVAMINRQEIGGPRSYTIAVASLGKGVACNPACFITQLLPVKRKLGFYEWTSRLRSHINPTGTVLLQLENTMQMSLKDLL
# How it was run: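 Fluorogenic 1536-well qHTS at pH 4.5 (citrate, Tween-20): 2 nM enzyme, 80 uM 4-MU-alpha-galactoside, 20 min room temperature, NaOH/glycine stop. Titration 0.7 nM to 77 uM, data normalized to no-enzyme and full-activity controls, Hill-fitted AC50.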
# [9] = molecular target: alpha-glucosidase (Oryza sativa, rice) (UniProt Q653V4); test: Counterscreen for Glucocerebrosidase Inhibitors: qHTS Assay for Rice alpha-Glucosidase at pH 5.0 (AID 997; active means well fitted curve in the direction sought with a large enough effect; an effect the other way counts as inactive or inconclusive;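 further: 0% = full activity with enzyme and -100% = basal without enzyme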); conditions: rice alpha-glucosidase enzyme activity; series mostly up to 76.9 µM
# How it was run: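 Endpoint fluorogenic assay at pH 5.0: compounds (0.7 nM to 77 uM) titrated against 4 nM rice enzyme and 400 uM 4-MU-alpha-glucoside for 20 min at room temperature; NaOH/glycine stop, read ex 365/em 440 nm, Hill-fitted AC50.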
# [10] = measured here: cell count channel max response
# [11] = measured here: lipid channel max response
smiles,measurement,setting,value
CCC(Cc1c(I)cc(I)c(N)c1I)C(=O)O (centres undefined),"activity change, negative = inhibition",[1]; at 57.5 µM (top of the series),4.6% (inactive)
same,max response,[1]; [10],19.5%
same,max response,[1]; [11],27.1%
N=C(N)N1CCc2ccccc2C1,"activity change, negative = inhibition",[1]; at 25.7 µM (top of the series),-0.877% (inactive)
same,max response,[1]; [10],-5.56%
same,max response,[1]; [11],-6.4%
CN1CCC(OC(c2ccccc2)c2ccccc2)CC1,"activity change, negative = inhibition",[1]; at 25.7 µM (top of the series),-2.89% (inactive)
same,max response,[1]; [10],-24.7%
same,max response,[1]; [11],-25.4%
C[N+]12CCC(CC1)C(OC(=O)C(O)(c1ccccc1)c1ccccc1)C2 (centres undefined),"activity change, negative = inhibition",[1]; at 57.5 µM (top of the series),1.37% (inactive)
same,max response,[1]; [10],13%
same,max response,[1]; [11],15.6%
NS(=O)(=O)c1cc(C(=O)O)cc(N2CCCC2)c1Oc1ccccc1,"activity change, negative = inhibition",[1]; at 25.7 µM (top of the series),-4.05% (inactive)
same,max response,[1]; [10],-4.21%
same,max response,[1]; [11],-6.59%
COC(=O)C(c1ccccc1Cl)N1CCc2sccc2C1 (centres undefined),"activity change, negative = inhibition",[1]; at 57.5 µM (top of the series),8.17% (inactive)
same,max response,[1]; [10],3.08%
same,max response,[1]; [11],15.9%
CCCCC(CC)CN1CN(CC(CC)CCCC)CC(C)(N)C1 (centres undefined),"activity change, negative = inhibition",[1]; at 57.5 µM (top of the series),3.27% (inactive)
same,max response,[1]; [10],28.9%
same,max response,[1]; [11],41.5%
CC(C)(C)NC[C@H](O)COc1cccc2c1CCCC2=O,"activity change, negative = inhibition",[1]; at 25.7 µM (top of the series),-0.268% (inactive) and -1.87% (inactive)
same,max response,[1]; [10],-9.82% and 1.67%
same,max response,[1]; [11],-10.4% and -0.857%
CCc1cc(Cl)c(OC)c(C(=O)NC[C@@H]2CCCN2CC)c1O,"activity change, negative = inhibition",[1]; at 25.7 µM (top of the series),-7.25% (inactive)
same,max response,[1]; [10],-16.4%
same,max response,[1]; [11],-19.5%
COc1ccc(CN(CCN(C)C)c2ncccn2)cc1,"activity change, negative = inhibition",[1]; at 57.5 µM (top of the series),7.7% (inactive)
same,max response,[1]; [10],6.82%
same,max response,[1]; [11],17.3%
O=C(O)P(=O)(O)O,"activity change, negative = inhibition",[1]; at 57.5 µM (top of the series),3.11% (inactive)
same,max response,[1]; [10],17.9%
same,max response,[1]; [11],24.7%
CCCCc1cc2ccccc2c(OCCN(C)C)n1,"activity change, negative = inhibition",[1]; at 25.7 µM (top of the series),-1.95% (inactive)
same,max response,[1]; [10],-12.7%
same,max response,[1]; [11],-12.3%
Cc1c(-c2ccccc2)oc2c(C(=O)OCCN3CCCCC3)cccc2c1=O,"activity change, negative = inhibition",[1]; at 25.7 µM (top of the series),1.6% (inactive)
same,max response,[1]; [10],5.61%
same,max response,[1]; [11],7.37%
Nc1ccc(C(=O)NCC(=O)O)cc1,"activity change, negative = inhibition",[1]; at 25.7 µM (top of the series),-0.313% (inactive)
same,max response,[1]; [10],-0.767%
same,max response,[1]; [11],0.146%
CCCCNc1ccc(C(=O)OCCOCCOCCOCCOCCOCCOCCOCCOCCOC)cc1,"activity change, negative = inhibition",[1]; at 25.7 µM (top of the series),-1.21% (inactive)
same,max response,[1]; [10],-3.1%
same,max response,[1]; [11],-4.96%
OCCOCCN1CCN(C2=Nc3ccccc3Sc3ccccc32)CC1,"activity change, negative = inhibition",[1]; at 57.5 µM (top of the series),5.93% (inactive)
same,max response,[1]; [10],10.4%
same,max response,[1]; [11],19.3%
CC(=O)NCCCCCC(=O)O,"activity change, negative = inhibition",[1]; at 57.5 µM (top of the series),4.31% (inactive)
same,max response,[1]; [10],6.35%
same,max response,[1]; [11],14.8%
CCN(CC)CCOC(=O)C(Cc1cccc2ccccc12)CC1CCCO1 (centres undefined),"activity change, negative = inhibition",[1]; at 57.5 µM (top of the series),2.17% (inactive)
same,max response,[1]; [10],20.1%
same,max response,[1]; [11],24.7%
Nc1ccc(S(=O)(=O)Nc2cnc3ccccc3n2)cc1,"activity change, negative = inhibition",[1]; at 25.7 µM (top of the series),-4.76% (inactive)
same,max response,[1]; [10],-5.93%
same,max response,[1]; [11],-10.6%
CC(C)NCC(O)c1ccc2ccccc2c1 (centres undefined),"activity change, negative = inhibition",[1]; at 57.5 µM (top of the series),9.75% (inactive)
same,max response,[1]; [10],8.22%
same,max response,[1]; [11],21.3%
CC(=O)NO,"activity change, negative = inhibition",[1]; at 57.5 µM (top of the series),3.44% (inactive)
same,max response,[1]; [10],22.2%
same,max response,[1]; [11],28.9%
CCN1CCCC(OC(=O)C(c2ccccc2)c2ccccc2)C1 (centres undefined),"activity change, negative = inhibition",[1]; at 57.5 µM (top of the series),-10.7% (inactive)
same,max response,[1]; [10],-5.03%
same,max response,[1]; [11],-14.3%
CC(C(=O)O)c1cccc(Oc2ccccc2)c1 (centres undefined),"activity change, negative = inhibition",[1]; at 57.5 µM (top of the series),9.66% (inactive)
same,max response,[1]; [10],14.6%
same,max response,[1]; [11],29.6%
O=C1C(=O)c2ccccc2C(O)=C1C1CCC(c2ccc(Cl)cc2)CC1 (centres undefined),"activity change, negative = inhibition",[1]; at 57.5 µM (top of the series),10.1% (inactive)
same,max response,[1]; [10],7.54%
same,max response,[1]; [11],21.8%
Cc1cc(-c2ccccc2)nnc1NCCN1CCOCC1,"activity change, negative = inhibition",[1]; at 25.7 µM (top of the series),1.62% (inactive)
same,max response,[1]; [10],-6.4%
same,max response,[1]; [11],-4.28%
COc1cc(C)nc(-n2nc(C)cc2OC)n1,"activity change, negative = inhibition",[1]; at 25.7 µM (top of the series),-0.43% (inactive)
same,max response,[1]; [10],-1.69%
same,max response,[1]; [11],-3.43%
Cc1ncc(CO)c(C=O)c1O,"activity change, negative = inhibition",[1]; at 57.5 µM (top of the series),-6.06% (inactive)
same,max response,[1]; [10],-8.99%
same,max response,[1]; [11],-15.3%
CCOC(=O)c1ccc(N)cc1,"activity change, negative = inhibition",[1]; at 25.7 µM (top of the series),4.88% (inactive)
same,max response,[1]; [10],-2.21%
same,max response,[1]; [11],-0.169%
CCCc1ncc(C[n+]2ccccc2C)c(N)n1,"activity change, negative = inhibition",[1]; at 25.7 µM (top of the series),-1.66% (inactive)
same,max response,[1]; [10],1.76%
same,max response,[1]; [11],0%
CC(=O)Nc1ccc(S(=O)(=O)Nc2ccc([N+](=O)[O-])cc2)cc1,"activity change, negative = inhibition",[1]; at 57.5 µM (top of the series),7.58% (inactive)
same,max response,[1]; [10],4.05%
same,max response,[1]; [11],18.4%
CCN(CC)CCOc1ccc2c(c1)C(=O)c1cc(OCCN(CC)CC)ccc1-2,"activity change, negative = inhibition",[1]; at 57.5 µM (top of the series),7.59% (inactive)
same,max response,[1]; [10],-3.23%
same,max response,[1]; [11],9.04%
CCCCC(CC)COC(=O)c1ccc(N(C)C)cc1 (centres undefined),Potency,[2],inactive
same,outcome,[3],inactive
same,Potency,[4],inactive
same,outcome,[5],inactive
same,outcome,[6],inactive
same,Potency,[7],inactive
NCCNc1cccc2ccccc12,Potency,[4],inactive
same,outcome,[5],inactive
same,outcome,[6],inactive
same,Potency,[7],inactive
C=C[C@H]1CN2CC[C@H]1C[C@@H]2[C@@H](O)c1ccnc2ccc(OC)cc12,Potency,[2],inactive
same,outcome,[3],inactive
same,Potency,[4],inactive
same,outcome,[5],inactive
same,outcome,[6],inactive
same,Potency,[7],inactive
COc1ccc(C(=O)c2ccccc2O)c(O)c1,"activity change, negative = inhibition",[1]; at 25.7 µM (top of the series),-7.39% (inactive)
same,"activity change, negative = inhibition",[1]; at 57.5 µM (top of the series),4.5% (inactive)
same,max response,[1]; [10],-10.6% and 8.18%
same,max response,[1]; [11],-18.3% and 15.8%
CNCCc1ccccn1,"activity change, negative = inhibition",[1]; at 25.7 µM (top of the series),-0.261% (inactive)
same,"activity change, negative = inhibition",[1]; at 57.5 µM (top of the series),1.62% (inactive)
same,max response,[1]; [10],0.592% and 17.8%
same,max response,[1]; [11],1.76% and 22.8%
NC(=O)c1ccccc1O,Potency,[2],inactive
same,outcome,[3],inactive
same,Potency,[4],inactive
same,outcome,[5],inactive
same,outcome,[6],inactive
same,Potency,[7],inactive
same,"activity change, negative = inhibition",[1]; at 57.5 µM (top of the series),8.72% (inactive)
same,max response,[1]; [10],13.3%
same,max response,[1]; [11],29.8%
NS(=O)(=O)Cc1noc2ccccc12,outcome,[8],inactive
same,outcome,[9],inactive
COc1cc([C@H]2Oc3cc([C@H]4Oc5cc(O)cc(O)c5C(=O)[C@@H]4O)ccc3O[C@@H]2CO)ccc1O,Potency,[2],inactive
same,outcome,[3],inactive
same,Potency,[4],inactive
same,outcome,[5],inactive
same,outcome,[6],inactive
same,Potency,[7],inactive
